Data published in PubChem BioAssay AID1159580 (chemical genetic matrix, 2015).
Several values for one entry are separate records, joined by “and”; a condition that tells them apart may be missing. Equal values may be shown once. Among all 5,500 compounds or so, about 2,000 (36%) were called active. Roughly 18% stayed inconclusive and do not appear here. No stated cut-off is given here; in the data, active means normalized growth mostly below about 0.91 (no sharp cut-off); inconclusive means no clear call, values can overlap the other calls; inactive means mostly above about 0.92. The list shows a part of the results.

Test: chemical genetic growth profiling, strain panel (AID 1159580);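 further: tested at 20 µM; growth read once vehicle control cultures reached saturation at 30 °C; 1 = growth at the plate median or of vehicle wells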
Details: S. cerevisiae deletion strains, growth OD

Measured: normalized growth

COc1ccc(C[C@H]2NC[C@H](O)[C@H]2OC(C)=O)cc1
0.133 (active) and 0.945 (inactive): locus YHR030C, strain SLT2, stronger effect = lower value
inactive: locus YBR021W, strain FUR4, stronger effect = lower value 1.05 | locus YBR171W, strain sec66, stronger effect = lower value 1 | locus YBR229C, strain ROT2, stronger effect = lower value 1.01 | locus YCL029C, strain bik1, stronger effect = lower value 0.961 | locus YDL040C, strain nat1, stronger effect = lower value 1 | locus YDL185W, strain tfp1, stronger effect = lower value 0.993 | locus YDR001C, strain nth1, stronger effect = lower value 0.964 | locus YDR137W, strain rgp1, stronger effect = lower value 0.942 | locus YDR159W, strain sac3, stronger effect = lower value 1.09 | locus YDR335W, strain msn5, stronger effect = lower value 0.927 | locus YEL003W, strain gim4, stronger effect = lower value 0.984 | locus YEL061C, strain CIN8 (second series), stronger effect = lower value 0.937 | locus YER110C, stronger effect = lower value 1 | locus YER111C, strain swi4, stronger effect = lower value 0.981 | locus YER155C, strain BEM2 (second series), stronger effect = lower value 0.938 | locus YER155C, strain BEM2, stronger effect = lower value 1.01 | locus YGL078C, strain dbp3, stronger effect = lower value 0.981 | locus YGL167C, strain pmr1, stronger effect = lower value 1.02 | locus YGL227W, strain vid30, stronger effect = lower value 0.989 | locus YGL240W, strain doc1, stronger effect = lower value 0.994 | locus YHR079C, strain IRE1, stronger effect = lower value 0.921 | locus YHR094C, strain hxt1, stronger effect = lower value 1 | locus YHR142W, strain chs7, stronger effect = lower value 0.92 | locus YIL125W, strain kgd1, stronger effect = lower value 1.01 | locus YJL115W, strain asf1, stronger effect = lower value 1.02 | locus YJL134W, strain LCB3, stronger effect = lower value 1.02 | locus YJL154C, strain vps35, stronger effect = lower value 1.01 | locus YJL168C, strain set2, stronger effect = lower value 1.01 | locus YJR066W, strain TOR1, stronger effect = lower value 0.911
0.596 (active) and 0.961 (inactive): locus YJL095W, strain BCK1, stronger effect = lower value
active: locus YAL013W, strain DEP1, stronger effect = lower value 0.0582 | locus YAL021C, strain ccr4, stronger effect = lower value 0.397 | locus YAL026C, strain drs2, stronger effect = lower value 0.762 | locus YAL030W, strain snc1, stronger effect = lower value 0.713 | locus YBL061C, strain skt5, stronger effect = lower value 0.803 | locus YBR009C, strain hhf1, stronger effect = lower value 0.516 | locus YBR023C, strain chs3, stronger effect = lower value 0.823 | locus YBR231C, strain swc5, stronger effect = lower value 0.648 | locus YBR279W, strain paf1, stronger effect = lower value 0.869 | locus YCL011C, strain gbp2, stronger effect = lower value 0.659 | locus YCL016C, strain dcc1, stronger effect = lower value 0.791 | locus YCL069W, strain vba3, stronger effect = lower value 0.904 | locus YCR088W, strain abp1, stronger effect = lower value 0.835 | locus YDL005C, strain med2, stronger effect = lower value 0.122 | locus YDL035C, strain GPR1, stronger effect = lower value 0.222 | locus YDL074C, strain BRE1, stronger effect = lower value 0.242 | locus YDL101C, strain DUN1, stronger effect = lower value 0.306 | locus YDL134C, strain PPH21, stronger effect = lower value 0.533 | locus YDL192W, strain arf1, stronger effect = lower value 0.447 | locus YDR069C, strain doa4, stronger effect = lower value 0.117 | locus YDR101C, strain arx1, stronger effect = lower value 0.874 | locus YDR150W, strain NUM1, stronger effect = lower value 0.656 | locus YDR162C, strain NBP2, stronger effect = lower value 0.0621 | locus YDR195W, strain ref2 0.698 | locus YDR297W, strain sur2, stronger effect = lower value 0.838 | locus YDR318W, strain mcm21, stronger effect = lower value 0.7 | locus YDR334W, strain swr1, stronger effect = lower value 0.901 | locus YDR388W, stronger effect = lower value 0.161 | locus YDR392W, strain spt3, stronger effect = lower value 0.622 | locus YDR502C, strain sam2, stronger effect = lower value 0.734 | locus YEL037C, strain rad23, stronger effect = lower value 0.895 | locus YEL061C, strain CIN8, stronger effect = lower value 0.598 | locus YER015W, strain faa2, stronger effect = lower value 0.81 | locus YER016W, strain bim1, stronger effect = lower value 0.9 | locus YER167W, strain BCK2, stronger effect = lower value 0.704 | locus YFR010W, strain ubp6, stronger effect = lower value 0.104 | locus YGL086W, strain mad1, stronger effect = lower value 0.501 | locus YGL173C, strain kem1, stronger effect = lower value 0.885 | locus YGL248W, strain PDE1, stronger effect = lower value 0.298 | locus YGL253W, strain hxk2, stronger effect = lower value 0.575 | locus YGR078C, strain PAC10, stronger effect = lower value 0.523 | locus YGR135W, strain pre9, stronger effect = lower value 0.272 | locus YGR229C, strain SMI1, stronger effect = lower value 0.0868 | locus YGR252W, strain gcn5, stronger effect = lower value 0.68 | locus YHR013C, strain ard1, stronger effect = lower value 0.336 | locus YHR027C, strain rpn1, stronger effect = lower value 0.717 | locus YHR079C, strain IRE1 (second series), stronger effect = lower value 0.916 | locus YHR129C, strain ARP1, stronger effect = lower value 0.831 | locus YHR200W, strain rpn10, stronger effect = lower value 0.494 | locus YIL066C, strain RNR3, stronger effect = lower value 0.258 | locus YIL073C, strain SPO22, stronger effect = lower value 0.119 | locus YIR030C, strain dcg1, stronger effect = lower value 0.919 | locus YJL092W, strain hpr5, stronger effect = lower value 0.89 | locus YJL095W, strain BCK1 (second series), stronger effect = lower value 0.84 | locus YJL129C, strain trk1, stronger effect = lower value 0.479 | locus YJL164C, strain tpk1, stronger effect = lower value 0.622 | locus YJL166W, strain qcr8, stronger effect = lower value 0.622 | locus YJL187C, strain SWE1 (second series), stronger effect = lower value 0.32 | locus YJR043C, strain POL32, stronger effect = lower value 0.524 | locus YJR075W, strain HOC1, stronger effect = lower value 0.174
